Screening results as filed in PubChem.
Only some compounds are listed: those with a hit (about 2.8% of all), similar ones and a draw of the others.
Pol kappa inh-1 – blocks human DNA polymerase kappa activity; Q9UBT6; purified Pol kappa, fluorescent DNA synthesis assay, 10 min; Potency, µM (titrated, usually from 107 µM), inactives show at the highest dose activity, negative = inhibition, usual class: inhibitors; 400,000 tested, 0.53% active; AID 588579; further: potency means the concentration at half of the fitted maximal effect; on the % scale 0 is the no-effect control and ±100 the full control effect
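Here, compound and 10 nM enzyme are combined for 15 min at room temperature; adding 50 nM substrate (final) starts DNA synthesis, tracked by fluorescence at 0 and 10 min against buffer-only wells.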
Pol beta inh – DNA polymerase beta (human) inhibition; P06746; Pol beta primer extension/strand displacement, fluorescence kinetic; Potency, µM (doses to about 114 µM), without a hit: at the top dose activity change, negative = inhibition, usual class: inhibitors; 340,000 tested, 1.3% active; AID 485314; further: potency means the concentration at half of the fitted maximal effect; on the % scale 0 is the no-effect control and ±100 the full control effect
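Reaction started by 50 nM substrate onto compound-treated Pol beta (10 nM, 15 min preincubation, room temperature); plates read at 0 min and 10 min. Normalized concentration-effect data fitted by four-parameter Hill equation.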
PI5P4K alpha inh – inhibitors of human PI5P4K alpha; P48426; PI5P4Kalpha enzyme, ADP-Glo luminescence, 60 min; hits give low values; max response, %; 330,000 tested, 1.2% active; active means max response of -50% or lower; inconclusive means between -30% and -50%; inactive means -30% or higher; further: value at the top dose of about 77 µM; on the % scale 0 is the no-effect control and ±100 the full control effect
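PI5P4Kalpha ADP-Glo assay; 5 microM ATP final; 60 min RT reaction; HEPES pH 7.4/EGTA/CHAPS, 5% DMSO; controls lacking substrate or enzyme; luminescent end-point.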
Pol eta inh-1 – blocks human DNA polymerase eta activity; Potency, µM (top dose mostly 114 µM), for inactives: at the top dose activity change, negative = inhibition, actives largely listed as inhibitors; AID 588591; 390,000 tested, 1.2% active; recombinant Pol eta, fluorescent DNA replication assay; further: potency means the concentration at half of the fitted maximal effect; on the % scale 0 is the no-effect control and ±100 the full control effect
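Pol eta (10 nM) was preincubated with compounds for 15 min at room temperature, after which fluorescent replication substrate (50 nM final) was added to start the reaction. Fluorescence was read kinetically at 0 and 10 min.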
Pol iota inh – DNA polymerase iota (human) inhibition. Pol iota fluorescent replication assay, 10 min. Potency, µM (doses to about 115 µM), inactives show at the highest dose activity, negative = inhibition, actives largely listed as inhibitors. 390,000 tested, 1% active. AID 588590; further: potency means the concentration at half of the fitted maximal effect
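Pol iota at 10 nM preincubated 15 min with compounds at room temperature; reaction started with fluorescent substrate, 50 nM final. Fluorescence read kinetically at 0 and 10 min; buffer-only wells as negative control.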
WRN inhibitor – blocks human WRN helicase; WRN helicase unwinding, fluorescent forked duplex, kinetic; Q14191; AID 651768; 360,000 tested, 0.46% active; Potency, µM (highest dose often 114 µM), inactives show at the top dose activity change, negative = inhibition, most hits filed as inhibitors; further: potency means the concentration at half of the fitted maximal effect; on the % scale 0 is the no-effect control and ±100 the full control effect; nearly all actives have a fitted effect of over 55% in size
Target sequence (Q14191 whole entry, looked up): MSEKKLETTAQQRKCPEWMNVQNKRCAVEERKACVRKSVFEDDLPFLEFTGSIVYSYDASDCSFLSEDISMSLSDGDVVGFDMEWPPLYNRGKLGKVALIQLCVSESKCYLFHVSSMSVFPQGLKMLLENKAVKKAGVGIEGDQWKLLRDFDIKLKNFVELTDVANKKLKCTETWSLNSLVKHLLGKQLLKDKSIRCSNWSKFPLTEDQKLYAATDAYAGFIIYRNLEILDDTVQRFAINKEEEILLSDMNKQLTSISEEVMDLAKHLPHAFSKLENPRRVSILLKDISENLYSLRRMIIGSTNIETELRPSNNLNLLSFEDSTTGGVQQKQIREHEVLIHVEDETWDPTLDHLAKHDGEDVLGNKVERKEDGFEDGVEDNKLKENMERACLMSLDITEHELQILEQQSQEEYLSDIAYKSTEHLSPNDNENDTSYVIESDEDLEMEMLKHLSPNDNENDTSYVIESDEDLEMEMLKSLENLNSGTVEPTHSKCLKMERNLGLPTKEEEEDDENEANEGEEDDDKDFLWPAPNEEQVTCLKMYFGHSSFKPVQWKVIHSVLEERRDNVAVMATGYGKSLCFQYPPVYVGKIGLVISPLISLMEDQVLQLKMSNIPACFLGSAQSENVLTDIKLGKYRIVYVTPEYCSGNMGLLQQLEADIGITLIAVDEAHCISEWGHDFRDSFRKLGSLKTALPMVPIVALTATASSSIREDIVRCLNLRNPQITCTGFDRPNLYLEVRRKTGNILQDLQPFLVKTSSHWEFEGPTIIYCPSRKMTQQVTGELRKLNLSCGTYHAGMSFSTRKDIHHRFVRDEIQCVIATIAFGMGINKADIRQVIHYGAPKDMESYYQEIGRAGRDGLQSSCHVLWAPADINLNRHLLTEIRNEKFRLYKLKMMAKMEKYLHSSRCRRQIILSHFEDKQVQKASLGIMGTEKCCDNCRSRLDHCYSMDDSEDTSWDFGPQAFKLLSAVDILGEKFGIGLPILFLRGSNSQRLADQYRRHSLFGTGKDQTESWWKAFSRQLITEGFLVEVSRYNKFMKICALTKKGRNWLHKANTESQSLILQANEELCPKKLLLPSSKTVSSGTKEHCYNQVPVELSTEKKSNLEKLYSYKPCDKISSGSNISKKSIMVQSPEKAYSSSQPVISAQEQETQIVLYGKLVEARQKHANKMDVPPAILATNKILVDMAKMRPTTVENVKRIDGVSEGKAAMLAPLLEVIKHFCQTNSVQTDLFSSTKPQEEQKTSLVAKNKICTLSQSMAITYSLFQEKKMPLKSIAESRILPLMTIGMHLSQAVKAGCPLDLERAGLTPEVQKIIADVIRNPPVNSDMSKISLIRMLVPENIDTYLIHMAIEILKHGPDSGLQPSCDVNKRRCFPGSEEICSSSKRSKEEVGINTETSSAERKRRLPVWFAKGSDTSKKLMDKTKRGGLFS
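Primary qHTS, 1536-well format. 20 nM WRN + compound, 15 min RT; start with 100 nM forked fluorophore/quencher duplex, 2 mM ATP (final); kinetic read ex 525/em 598 nm.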
Pol kappa inh-2 – confirmation of human DNA polymerase kappa inhibitors. purified Pol-kappa, fluorescent strand-displacement substrate. 920 tested, 76% active. AID 720501. shares compounds with Pol eta inh-1. Potency, µM, hits mostly inhibitors; further: potency means the concentration at half of the fitted maximal effect
Pol eta inh-2 – Pol eta (human) inhibition, cherry-pick confirmation. Potency, µM, actives largely listed as inhibitors. shares compounds with Pol eta inh-1. Pol eta primer extension, TAMRA/BHQ fluorescence, 10 min. 2,600 tested, 64% active; further: potency means the concentration at half of the fitted maximal effect
* = called active by the depositor; ? = inconclusive; / = no result shown; ! = not confirmed by another sample; [ ] = remark or other dose. Unless noted, the call rests on the fitted dose curve; in most records, active means well fitted curve in the direction sought with a large enough effect; inconclusive means small, poorly fitted or top-dose-only effect, or another doubt; inactive means no such curve, though single readings can be large; an effect the other way counts as inactive or inconclusive.

SMILES | Pol kappa inh-1 | Pol beta inh | PI5P4K alpha inh | Pol eta inh-1 | Pol iota inh | WRN inhibitor | Pol eta inh-2 | others
O=C(O)c1cc(N/N=C2/CC(c3ccccc3)Oc3ccccc32)ccc1Cl (stereo unspecified) | ? | 40µM* | -22 | 20µM* | ? | ? | 60*
O=C(O)c1ccc(-n2[nH]c3c(c2=O)CCCC3)cc1 | ? | 28µM* | -11 | 35µM* | ? | -5%[57.1 µM] | ? | Pol kappa inh-2=24*
Cc1ccc(NC(=O)Nc2ccc(S(N)(=O)=O)cc2)cc1 | 2% | -5% | -3 | -10% | 47% | -1% | /
CCc1cc(C(=O)Nc2ccc(S(=O)(=O)NC3=NCCCCC3)cc2)sc1C | 50µM* | / | ? | 56µM* | 22µM* | ? | ?
CC(=O)Nc1cccc(NC(=O)COC(=O)CO/N=C(\C)c2ccc3c(c2)OCO3)c1 | -16% | -15% | 4 | -16% | 96% | -6% | /
Cc1cccc(NC(=O)c2c(NC(=O)C(F)(F)F)sc3c2CCCCC3)c1 | -21% | ? | / | 45µM* | ? | / | / | Pol kappa inh-2=67*
Cn1c(NCCCO)nc2c1c(=O)n(Cc1ccccc1F)c(=O)n2C | -18% | 0% | / | -15% | 23% | -7% | /
CCOC(=O)c1cc(-c2ccc(/C=C3/C(=O)NC(=O)C(C#N)=C3C)o2)ccc1Cl | ? | 35µM* | / | 28µM* | ? | ? | 48*
O=C(O)CN1C(=O)/C(=C\c2cc(Br)ccc2OCc2ccccc2F)SC1=S | -14% | ? | -9 | ? | -25% | 2%[11.6 µM] | ?
Cc1ccc(S(=O)(=O)/N=C2/NC(=O)/C(=C/c3ccc(Br)o3)S2)cc1 | ? | ? | -27 | 22µM* | ? | ? | ?
Cc1c(C(=O)N(C)C2CC(C)(C)NC(C)(C)C2)oc2c(F)cccc12 | -7% | 12% | -2 | -3% | 51% | -32% | /
CC1CCN(Cc2c(O)ccc3c(=O)c(Oc4ccccc4Cl)c(C(F)(F)F)oc23)CC1 | -5% | 5% | / | -16% | 18% | / | /
COc1ccc(-c2nn(-c3ccccc3)cc2/C=C2/SC(=S)N(CCC(=O)O)C2=O)cc1 | -34% | 32µM* | 2 | 22µM* | ? | 50µM* | / | Pol kappa inh-2=17*
COc1cc(NC(=O)CSCC(=O)Nc2cc(OC)cc(OC)c2)cc(OC)c1 | -8% | 10% | -2 | -5% | 10% | -2% | /
O=C(NCc1ccco1)c1c[nH]c2ccc(S(=O)(=O)Nc3ccc(F)cc3F)cc2c1=O | -26% | ? | / | 50µM* | ? | / | / | Pol kappa inh-2=?
Cn1c(=O)oc2cc(S(=O)(=O)NCCC(=O)Nc3ccc(F)c(Cl)c3)ccc21 | 79µM* | ? | / | 32µM* | 79µM* | / | 43*
CCOC(=O)c1ccccc1NC(=O)c1ccc2c(SCC(=O)O)c3c(nc2c1)CCCC3 | -13% | 2% | -11 | 50µM* | -11% | -16%[11.6 µM] | 76*
O=C(O)c1ccc2c(c1)C(=O)N(c1cccc(C(=O)/C=C/c3ccccc3)c1)C2=O | -12% | 48% | -13 | 32µM* | ? | ? | 60*
COc1ccc(OC)c(CCNc2nc3cc(OC)c(OC)cc3c3nc(-c4cccnc4)nn23)c1 | 7% | -30% | / | -17% | 15% | / | /
C/C(=N\Nc1ccc(C(=O)O)cc1)c1ccc2c(c1)Nc1ccccc1S2 | ? | ? | ? | 25µM* | 22µM* | -35% | 76*
